# Source: PubChem BioAssay (National Center for Advancing Translational Sciences (NCATS))
# Rows were chosen to be rich in hits. Some 12% of all compounds tested hit in one or more screens of this group.
# HP1b binding inh: blocks HP1-beta chromodomain binding to methylated histone tails; P83916; AlphaScreen HP1-beta / biotin-H3K9me3 peptide binding; Potency, µM (doses to about 114 µM), for inactives: at the highest dose activity change, negative = inhibition, actives largely listed as inhibitors; actives 0.56% (n = 390,000); also: nearly all actives have a fitted effect of over 70% in size
#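 AlphaScreen: HP1-beta (50 nM) preformed 30 min with biotin-H3(1-18)K9me3 peptide (50 nM) in PBS pH 7.4, 0.01% Tween-20. Compound added for 30 min at RT, then streptavidin donor/nickel chelate acceptor beads (10 ug/mL) for 30 min.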
# Sfp inh: inhibitors of Bacillus subtilis Sfp phosphopantetheinyl transferase | Biochemical Sfp PPTase activity, qHTS | Potency, µM, for inactives: largest response in the series, negative = inhibition, actives largely listed as inhibitors | actives 3.5% (n = 310,000);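 also: the enzyme is Sfp with the accession as filed and its product quenches rhodamine fluorescence; 0% = enzyme reaction without inhibitor and -100% = no enzyme wells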
#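 Buffer: 50 mM Hepes-Na pH 7.6, 10 mM MgCl2, 0.01% Nonidet P-40, 0.01% BSA. Enzyme 15 nM, pre-exposed to compound 15 min; substrates then added and fluorescence change tracked over 30 min.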
# G9a block: inhibitors of human histone lysine methyltransferase G9a. Potency, µM (highest dose often 102 µM), inactives show at the top dose activity, negative = inhibition, hits mostly inhibitors. actives 8.8% (n = 350,000). AID 504332. G9a H3K9 monomethylation, AlphaScreen, 2 h. Q96KQ7; also: % is scaled to controls: 0 for no effect and ±100 for the full control effect; nearly all actives have a fitted effect of over 75% in size
#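 Enzyme 20 nM + cpd, 15 min RT; add b-H3K9 pep 500 nM / SAM 20 uM; 2 h RT; anti-H3K9me1 Ab 0.5 ug/mL + SA donor / anti-rabbit acceptor beads 20 ug/mL each, 10 min; AlphaScreen read.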
# JMJD2A Tudor inh: blocks the human JMJD2A Tudor domain; AlphaScreen JMJD2A-Tudor / H3K4me3 peptide binding; Potency, µM (series often up to 114 µM), inactives show top-dose activity change, negative = inhibition, usual class: inhibitors; O75164; actives 4.4% (n = 390,000); AID 504339; also: % is scaled to controls: 0 for no effect and ±100 for the full control effect; nearly all actives have a fitted effect of over 50% in size
# Target sequence (O75164 whole entry, looked up, the tested form may be a part): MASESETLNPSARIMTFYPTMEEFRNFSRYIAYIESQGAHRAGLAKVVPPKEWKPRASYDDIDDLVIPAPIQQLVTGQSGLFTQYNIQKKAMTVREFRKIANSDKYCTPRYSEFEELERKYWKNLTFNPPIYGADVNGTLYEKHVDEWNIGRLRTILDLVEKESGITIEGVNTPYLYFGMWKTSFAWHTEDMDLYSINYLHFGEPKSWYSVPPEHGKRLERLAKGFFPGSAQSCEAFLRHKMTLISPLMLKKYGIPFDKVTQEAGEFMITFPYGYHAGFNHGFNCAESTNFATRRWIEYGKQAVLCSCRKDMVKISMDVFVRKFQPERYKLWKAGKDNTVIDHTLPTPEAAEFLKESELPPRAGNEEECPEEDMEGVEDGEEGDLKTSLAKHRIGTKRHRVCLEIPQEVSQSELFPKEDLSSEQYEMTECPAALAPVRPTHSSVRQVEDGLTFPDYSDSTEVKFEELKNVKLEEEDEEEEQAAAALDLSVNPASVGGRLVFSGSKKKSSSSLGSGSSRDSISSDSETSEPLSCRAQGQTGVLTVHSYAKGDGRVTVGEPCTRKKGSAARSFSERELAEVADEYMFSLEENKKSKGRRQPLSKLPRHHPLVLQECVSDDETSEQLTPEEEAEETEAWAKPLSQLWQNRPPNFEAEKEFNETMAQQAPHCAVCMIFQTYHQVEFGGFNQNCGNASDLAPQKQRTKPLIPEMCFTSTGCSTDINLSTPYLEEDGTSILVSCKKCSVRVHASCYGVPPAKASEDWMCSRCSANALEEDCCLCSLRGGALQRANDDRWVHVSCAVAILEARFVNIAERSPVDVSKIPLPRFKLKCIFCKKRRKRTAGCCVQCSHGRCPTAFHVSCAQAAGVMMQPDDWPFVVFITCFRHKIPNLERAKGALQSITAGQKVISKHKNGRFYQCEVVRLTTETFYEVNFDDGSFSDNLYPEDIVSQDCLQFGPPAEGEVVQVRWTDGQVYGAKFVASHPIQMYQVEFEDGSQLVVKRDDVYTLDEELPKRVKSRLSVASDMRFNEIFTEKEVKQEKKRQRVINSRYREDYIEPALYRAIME
# L3MBTL1 inh: L3MBTL1 (human) inhibition; Potency, µM (doses to about 57.1 µM), without a hit: top-dose activity, negative = inhibition, most hits filed as inhibitors; Q9Y468; AID 485360; AlphaScreen L3MBTL1–H3K9me1 peptide binding; actives 0.66% (n = 230,000); also: % is scaled to controls: 0 for no effect and ±100 for the full control effect; nearly all actives have a fitted effect of over 60% in size
#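 AlphaScreen proximity signal between nickel-chelate acceptor and streptavidin donor beads (final 10 ug/mL) reports binding of 50 nM L3MBTL1 to 75 nM biotin-H3 K9me1 peptide; complex incubated with compounds 30 min at room temperature; cefsulodin titration as control.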
# BAZ2B inh: BAZ2B (human) inhibition. actives 4.4% (n = 360,000). AID 504333. Potency, µM (series often up to 114 µM), for the others: at the highest dose activity change, negative = inhibition, hits mostly inhibitors. AlphaScreen BAZ2B-H3K14Ac peptide displacement; also: % is scaled to controls: 0 for no effect and ±100 for the full control effect; nearly all actives have a fitted effect of over 60% in size
#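 Protein-peptide AlphaScreen: BAZ2B 50 nM, b-H3K14Ac 50 nM, 1x PBS pH 7.4 + 0.01% Tween-20. Preincubation 30 min RT; cpd 30 min RT (top 110 uM); beads 20 min RT, light-protected.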
# Active calls of the source: *; ? = inconclusive; . = not tested or not shown; ! = a repeat was not active; [ ] = another dose, or the depositor's remark. Calls follow the shape of the dose curve; as a rule, active = well fitted curve in the direction sought with a large enough effect; inconclusive = small, poorly fitted or top-dose-only effect, or another doubt; inactive = no such curve, though single readings can be large; an effect the other way counts as inactive or inconclusive. Potency is read from the fitted curve at half-maximal effect.
SMILES,HP1b binding inh,Sfp inh,G9a block,JMJD2A Tudor inh,L3MBTL1 inh,BAZ2B inh
CCC(=O)OCc1cnc(C)c2oc(=O)c(C(=O)Nc3ccccc3C(F)(F)F)cc12,18%,.,12%[12.7 µM],-4%,.,-5%
O=C(Nc1cccc(/C=C/c2ccccn2)c1)c1ccc(-n2cncn2)c([N+](=O)[O-])c1,-2%,.,35µM*,?,-5%,-33%
COc1cccc(-n2c(=O)c3c(C)c(C)sc3n(CC(=O)NCCc3ccc(OC)c(OC)c3)c2=O)c1,21%,.,-22%[59 µM],-9%,.,-6%
Cc1cccc(C)c1NC(=O)CCC(=O)N1Cc2ccccc2Oc2ncccc21,3%,.,-16%[59 µM],-13%,.,2%[57.1 µM]
O=c1[nH]c(C(Cl)Cl)nc2sc3c(c12)CCN(Cc1ccccc1)C3,27%,-11%,8.9µM*,79µM*,-15%,?
O=C1NC(=S)S/C1=C/c1ccc(OC(=O)c2ccco2)cc1,-7%,-3%,-3%,?,.,79µM*
COc1cc2sc(-c3ccccc3OC)c(-c3ccc(OCCN4CCOCC4)cc3)c2cc1OC,?,.,.,32µM*,-18%,.
COC(=O)c1scc(-c2ccc(C)cc2)c1S(=O)(=O)N1CCN(c2cccc(OC)c2)CC1,17%,.,-21%[59 µM],-31%,.,-26%
Clc1ccc(C2=NNC(=NCc3ccc4c(c3)OCO4)SC2)cc1,-37%,-17%,28µM*,?,-7%,-35%
CCN(CC)S(=O)(=O)c1ccc(C(=O)NCCCn2ccnc2)cc1,42%,24%,12%,8%[57.1 µM],13%,0%
CCOC(=O)CCCCC(=O)c1[nH]c(=O)[nH]c1C[n+]1ccc(C)cc1,23%,10%,45µM*,-15%,.,?
COc1cccc(NC(=O)Cn2c(=O)n(Cc3ccc(F)cc3)c(=O)c3sc4ccccc4c32)c1,44%,.,-3%[59 µM],-13%,.,-34%
COc1ccc(C2=NS(=O)(=O)N(C)C(C(=O)Nc3ccc4c(c3)OCO4)=C2)cc1OC,-7%,10%,35µM*,?,?,?
CC(O)c1cccc(NC2=CC(=O)CC(C)(C)C2)c1 (configuration not stated),18%,9%,-1%[59 µM],-15%,25%[11.4 µM],-3%
O=C(NC(=S)Nc1ccc2c(c1)OCCO2)c1ccco1,-16%,2%,71µM*,?,.,?
CCC(CC)C(=O)Nc1nnc2n1CCS2,14%[57 µM],.,?,-10%,.,-30%
O=S1(=O)N=C(Nc2cccc(C(F)(F)F)c2)c2ccccc21,24%,.,0%[59 µM],12%,.,0%
CN1/C(=C/c2cccc[n+]2C)Sc2ccccc21,47%,-16%,25µM*,?,.,?
COc1cccc(NC(=O)CN(C)C(C)C(=O)Nc2ccc(C(C)=O)cc2)c1 (configuration not stated),22%,15%,-1%,-17%,6%,-19%
CC1CCCN(S(=O)(=O)c2ccc(NC(=O)CN3CCCCC3)cc2)C1 (configuration not stated),24%,17%,45µM*,?,-4%,-1%
COc1ccc(-c2ccn(-c3cccc(F)n3)n2)cc1,9%,-16%,14µM*,?,.,-16%
CCOc1ccc(NCc2cc3cc(OC)ccc3[nH]c2=O)cc1,-4%,-1%,?,?,-24%,-27%
COc1cccc(CN(Cc2ccco2)C(c2ccc(F)cc2)c2nnnn2C(C)(C)C)c1 (configuration not stated),47%,-4%,50µM*,-14%,8%,21%
CC1CN(CCOc2cccc(Oc3ccccc3)c2)CC(C)O1 (configuration not stated),?,15%,10µM*,20µM*,-3%,50µM*
O=C(NCc1ccc(Cl)cc1)c1ccc2c(c1)NC(=O)C(CS(=O)(=O)Cc1ccc(F)cc1Cl)N2 (configuration not stated),18%,.,16µM*,?,.,10%[57.1 µM]
SMILES,HP1b binding inh,Sfp inh,G9a block,JMJD2A Tudor inh,L3MBTL1 inh,BAZ2B inh
O=C(COc1ccc(F)cc1)Nc1ccc(Cl)c(-c2nc3ccccc3[nH]2)c1,62%,.,8%[59 µM],-8%,.,-5%
Cc1cc([N+](=O)[O-])c(C)cc1-c1ccc(/C=N/NC(=O)c2cccnc2)o1,26%,-20%,45µM*,-16%,-7%,?
COc1ccc(C2=C(C)C(N3CCC(C(=O)Nc4cc(C)ccc4C)CC3)=NS2(=O)=O)cc1,7%,.,11%[59 µM],-5%,.,-12%
CCOC(Cn1c(SCc2cc(C(C)=O)ccc2OC)nc2ccccc2c1=O)OCC,29%,8%,19%,1%,1%,2%
CC(C)(C)OC(=O)N(c1cccc2cccnc12)S(=O)(=O)c1ccccc1Br,66%,.,.,-8%,.,.
Cc1ccc(/C=C/C(=O)Oc2ccc(C#N)cc2)o1,.,14%,?,.,.,-2%
CC(C)CCC(C(=O)O)C(C)CC(=O)NNC(=O)c1ccco1 (configuration not stated),31%,11%,-12%[12.7 µM],2%,28µM*!,-5%
COc1ccc(N2CCN(CC(=O)Nc3c(C)cc(C)cc3C)CC2)cc1,5%,13%,40µM*,-27%,-2%,-26%
O=C1C(=O)N(CCOCCO)C(c2ccccn2)/C1=C(\O)c1ccccc1 (configuration not stated),14%,-12%,18µM*,?,50%,?
COc1ccc(C(OCC(O)CNCCc2ccccc2)c2ccc(OC)cc2)cc1 (configuration not stated),?,-27%,6%[0.501 µM],3.5µM*,.,32µM*
O=C(c1cccc([N+](=O)[O-])c1)N1CCCC(C(=O)N2CCCCC2)C1 (configuration not stated),26%,8%,2%,-15%,-4%,-13%
COc1ccc(CNCc2c(C(=O)O)n(Cc3ccc(F)cc3)c3cc(C)ccc23)cc1OC,8%,.,-8%[59 µM],-15%,.,-20%
CCOC(=O)c1c(Oc2ccc(C(=O)OC)cc2)nnc(-c2ccccc2)c1-c1ccccc1,35%,.,-26%[59 µM],-19%,.,-16%
O=c1[nH]c(CNCc2cccnc2)nc2ccccc12,6%,25µM*,?,-12%,2%,-24%
